The sample as a whole holds a higher share of hits than the screen did.
Pf Dd2 inh = blocks in vitro growth of P. falciparum Dd2; 120,000 compounds, 4.3% hits; AID 1347417; P. falciparum Dd2 growth, SYBR Green, 72 h; Potency, µM (series often up to 28.9 µM), for the others: at the highest dose activity, negative = inhibition, most hits filed as inhibitors; active = well fitted inhibition curve with a large enough effect;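 also: plate controls were DMSO vehicle for no effect and reference drug for full effect; nearly all actives have a fitted effect of over 65% in size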
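Infected erythrocytes (Dd2, 0.3% parasitemia, 2.5% hematocrit final) are added to compound in RPMI-1640/Albumax II medium, grown 72 h at 37C in low oxygen, then lysed with saponin/Triton-X containing SYBR Green and read by fluorescence.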
* = called active by the depositor; [ ] = remark or other dose. Potency is read from the fitted curve at half-maximal effect.

What do the screens show for `COc1ccc(NC(=O)c2ccc3c(c2)sc2nc(-c4ccc(OC)cc4)cn23)cc1`?
Pf Dd2 inh: inactive

How did CC(C)CCN(CCC(=O)NCCc1ccccc1)C(=O)c1ccoc1 do in these assays?
Pf Dd2 inh: -5.0%

What do the screens show for `CN(Cc1ccccc1)C(=O)CC1CCN(C(=O)CC2CCCC2)C1` (centres undefined)?
Pf Dd2 inh: inactive

Results for O=C(Nc1ccccc1F)N1CC2CCC(C1)N2Cc1ccc(-c2ccsc2)cc1 ?
Pf Dd2 inh: -4.5%

How did O=C(c1ccc2c(c1)OCO2)N1CCC2(CNc3ccccc3[S+](=O)([O-])N2)C1 (centres undefined) do in these assays?
Pf Dd2 inh: 3.7%

Results for Cc1nc2ccccc2c(=O)n1-c1ccc(NC(=O)c2ccc([N+](=O)[O-])cc2)cc1 ?
Pf Dd2 inh: 15.3%

How did COc1cccc(C2C=C(c3ccccc3)Nc3c(C(=O)Nc4ccccc4)cnn32)c1OC (centres undefined) do in these assays?
Pf Dd2 inh: -0.4%

What do the screens show for `COc1ccc(C(=O)N2CCC3(CC2)c2nccn2-c2ccccc2CN3C)cc1OC`?
Pf Dd2 inh: inactive[5.79 µM]

What do the screens show for `O=C(c1cccc2[nH]ccc12)N1CC[C@@H]2COCCN(Cc3cccnc3)[C@@H]2C1`?
Pf Dd2 inh: 17.7%

What do the screens show for `COc1ccc(Cl)cc1-c1ccc2c(c1)C(=O)N1CCN(C(=O)c3ccccc3)C[C@@H]1C(=O)N2`?
Pf Dd2 inh: inactive

How did O=C1CC(c2ccccc2)N(Cc2ccncc2)CCCN(CC2CCCCC2)CCN1 (centres undefined) do in these assays?
Pf Dd2 inh: 3.16µM*

How did Cn1cnc(S(=O)(=O)N2CCCC(C(=O)NC3CCCC3)CCNC(=O)CC2)c1 (centres undefined) do in these assays?
Pf Dd2 inh: -13.7%

Results for C#CC(C)(CC)NC(=O)c1cnn2c(C(F)F)cc(-c3ccccc3OC)nc12 (centres undefined) ?
Pf Dd2 inh: -14.8%

Results for CCc1ccc(-c2nn(CC(=O)NCc3ccccc3)c3c2cnc2ccc(F)cc23)cc1 ?
Pf Dd2 inh: -1.0%

What do the screens show for `Cc1ccc(CN2CCC(CNc3ncnc4onc(-c5ccc(Cl)cc5)c34)CC2)cc1`?
Pf Dd2 inh: 3.16µM*

How did CC(C)Cc1ccc(S(=O)(=O)N(C)CC2CCOCC2)cc1 do in these assays?
Pf Dd2 inh: -13.4%

What do the screens show for `O=C([C@H]1C[C@@H](F)CN1S(=O)(=O)c1ccc(Cl)cc1)N1CCOCC1`?
Pf Dd2 inh: 6.1%

Results for O=C1NCCN2CC3(CCN(C(=O)c4ccco4)CC3)CC12 (centres undefined) ?
Pf Dd2 inh: 12.5%

Results for C[C@]1(CO)C2CC[C@@H](O)[C@@H](CC(=O)N3CCCC3)[C@]2(C)CC[C@H]1OC(=O)Nc1cccc(F)c1 (some centres undefined) ?
Pf Dd2 inh: -5.8%

Results for Cc1ccc([S+](=O)([O-])N2CCC(c3nn(-c4ccc(F)cc4)c(=O)[nH]3)CC2)cc1 ?
Pf Dd2 inh: 8.91µM*

How did CCCN(CC1CCOC1)C(=O)c1cc(F)cc(F)c1 (centres undefined) do in these assays?
Pf Dd2 inh: 4.4%[5.79 µM]

How did CCOc1ccc(NC(=O)Cn2cc(C(=O)c3ccc(CC)cc3)c(=O)c3cc(OC)c(OC)cc32)cc1 do in these assays?
Pf Dd2 inh: -7.3%

How did O=C(CCC1CCN(c2cc(NC3CC3)ncn2)CC1)NCC1CC1 do in these assays?
Pf Dd2 inh: -25.3%

Results for COc1ccc(-c2ccnc(N[C@H]3CO[C@H]4[C@@H]3OC[C@H]4OC(=O)Nc3cccc(OC)c3)n2)cc1 ?
Pf Dd2 inh: -8.1%

Results for COc1cc2c(cc1OC)C(COc1ccccc1OC)N(C(=O)COc1ccc(Cl)cc1)CC2 (centres undefined) ?
Pf Dd2 inh: 8.91µM*

How did COc1cccc(CC(=O)N2CCCn3nc(C)c(-c4ccccc4Oc4ccccc4)c32)c1 do in these assays?
Pf Dd2 inh: 12.6µM*

How did COc1nc2nc(CCc3ccccc3)n(C)c2cc1-c1ccncc1 do in these assays?
Pf Dd2 inh: -11.6%[44.1 µM]

How did COc1cccc(CN2CCc3nc(N4CCN(c5ncccn5)CC4)ncc3C2)c1 do in these assays?
Pf Dd2 inh: 11.2µM*

Results for CCc1ccccc1N1CC(c2nc3ccccc3n2Cc2cccc(C)c2)CC1=O (centres undefined) ?
Pf Dd2 inh: -96.6%

How did Cc1ccc(-n2ncc(C(=O)N3CCN(C(=O)c4ccco4)CC3)c2C2CCN(C(=O)OC(C)(C)C)CC2)cc1 do in these assays?
Pf Dd2 inh: -18.9%

Results for Cc1cn2nc(C(=O)N3CCC(NC(=O)c4ccc(F)cc4Cl)CC3)cc2c(=O)[nH]1 ?
Pf Dd2 inh: inactive

What do the screens show for `Cc1cnc(C2CCN(C(=O)NC(C)C)C2)n1C(C)C` (centres undefined)?
Pf Dd2 inh: 17.1%

Results for Cc1cc(C(=O)N[C@@H]2CN(Cc3ccccc3)C[C@H]2CN(C)C)n(C)n1 ?
Pf Dd2 inh: -5.6%

What do the screens show for `CCn1c(NCc2ccc(OC)c(OC)c2)nc2ccccc21`?
Pf Dd2 inh: -4.7%

Results for COc1ccc(C(=O)N2CCC(Cc3nc(-c4ccc(F)cc4)no3)CC2)c(C)c1 ?
Pf Dd2 inh: inactive

What do the screens show for `NCc1cccc(-c2ccccn2)c1`?
Pf Dd2 inh: -28.3%[44.1 µM]

What do the screens show for `O=C(Nc1ccc(F)cc1)C1CCN(c2cc(C(F)(F)F)ncn2)CC1`?
Pf Dd2 inh: inactive

What do the screens show for `Cc1c(-c2ccc(Br)cc2)c(=O)oc2ccc(OC(=O)N3CCOCC3)cc12`?
Pf Dd2 inh: inactive

How did Cc1ncoc1C(=O)N[C@H](c1ccc2c(c1)CCO2)C1CC(O)C1 (some centres undefined) do in these assays?
Pf Dd2 inh: 4.7%

How did CC(=O)N1CCN(C[C@@H]2C=C(C)[C@H](Cc3nnc(-c4cncn4C)o3)C[C@H]2C(C)C)CC1 do in these assays?
Pf Dd2 inh: -11.5%

What do the screens show for `COCCOc1ccc2c(n1)CCN(C(=O)C1CCCC1)C2`?
Pf Dd2 inh: inactive

Results for Cc1cc(-n2c(C)nc3ccccc3c2=O)ccc1NC(=O)c1cccc([N+](=O)[O-])c1 ?
Pf Dd2 inh: 8.91µM*

How did CC(C)c1noc(CN2CCCC(c3nccn3Cc3ccccc3)C2)n1 (centres undefined) do in these assays?
Pf Dd2 inh: inactive

How did COc1ccc(CC(=O)N2CCc3nc(C4CC4)nc(-c4ccc(Cl)cc4)c3C2)cc1 do in these assays?
Pf Dd2 inh: inactive

How did O=C1CC2(CCN(CC3CCCCC3)CC2)Oc2cc(Cl)ccc21 do in these assays?
Pf Dd2 inh: 1.41µM*

What do the screens show for `CN(Cc1ccc(F)cc1)Cc1ccnn1C`?
Pf Dd2 inh: 10.0%[44.1 µM]

How did COc1ccc(-c2nc3n(n2)C(c2ccccc2)C(C(=O)Nc2cccnc2)=C(C)N3)cc1 (centres undefined) do in these assays?
Pf Dd2 inh: -4.1%

Results for Cc1ccc(S(=O)(=O)N(C)CC2CCOCC2)cc1C ?
Pf Dd2 inh: 5.5%

How did COCc1noc(-c2ccc(NC[C@H]3CCc4ccccc4O3)nc2)n1 do in these assays?
Pf Dd2 inh: -28.4%

What do the screens show for `CCc1nc2c(c(-c3ccc(Cl)cc3)n1)CN(Cc1ccsc1)CC2`?
Pf Dd2 inh: 5.01µM*

What do the screens show for `O=C(Cc1c[nH]c2ncc(-c3ccccc3Oc3ccccc3)cc12)NCc1cccnc1`?
Pf Dd2 inh: inactive

Results for O=C1CC(c2noc(-c3nccc4ccccc34)n2)CN1C1CCCCC1 (centres undefined) ?
Pf Dd2 inh: inactive
